In PubChem BioAssay AID504937 (National Center for Advancing Translational Sciences (NCATS), 2011) one finds Potency data, which are given here for 65 molecules.

Hit rate of the full screen: of about 340,000 compounds, about 20 (0.006%) were called active. Where a call stands in place of a potency, no number is given. Calls come from the whole dose curve; as a rule, active = well fitted inhibition curve with a large enough effect; inconclusive = small, poorly fitted or top-dose-only effect; inactive = no such curve, though single readings can be large or run the other way. Only a selection was taken, and actives are over-represented in it overall.

Chain of Sphingomyelin phosphodiesterase (Homo sapiens) (P17405 47-631 limits assumed): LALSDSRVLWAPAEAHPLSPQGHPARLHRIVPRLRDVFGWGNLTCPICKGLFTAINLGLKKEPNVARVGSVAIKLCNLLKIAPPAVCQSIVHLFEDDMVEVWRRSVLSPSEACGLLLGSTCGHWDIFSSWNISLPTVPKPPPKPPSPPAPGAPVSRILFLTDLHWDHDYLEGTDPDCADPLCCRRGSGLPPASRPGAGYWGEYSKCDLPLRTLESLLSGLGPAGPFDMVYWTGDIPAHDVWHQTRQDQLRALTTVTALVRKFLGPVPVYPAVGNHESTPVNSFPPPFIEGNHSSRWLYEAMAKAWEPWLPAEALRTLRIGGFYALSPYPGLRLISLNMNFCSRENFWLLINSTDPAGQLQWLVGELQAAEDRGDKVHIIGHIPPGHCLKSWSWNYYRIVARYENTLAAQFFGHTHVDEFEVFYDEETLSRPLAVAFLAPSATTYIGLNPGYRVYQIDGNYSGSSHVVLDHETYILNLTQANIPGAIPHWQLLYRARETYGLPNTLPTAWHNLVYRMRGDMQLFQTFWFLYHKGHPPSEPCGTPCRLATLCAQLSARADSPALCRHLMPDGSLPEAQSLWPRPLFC

For the experiment, the target named is Sphingomyelin phosphodiesterase (Homo sapiens) (UniProt P17405). The experiment is described as follows: Inhibitors of Secretory Acid Sphingomyelinase (S-ASM): qHTS. The conditions noted are these: placental ASM, HMU-PC fluorogenic substrate, 60 min; series mostly up to 57.5 µM. The source says:
Atherosclerosis is the underlying process for cardiovascular disease and thus is a major contributor to disease burden in the population. […] Thus, selective small molecule inhibitors of S-ASM should block LDL modification and reduce aortic LDL retention and may serve as new agents for the treatment of atherosclerosis. In a collaboration between National Heart, Lung, and Blood Institute and the NCGC a high-throughput amenable screen was developed to identify potent and selective small molecule inhibitors of S-ASM. This enzymatic, fluorescent screen uses an ASM enzyme preparation derived from human placenta and was tested against the NIH Molecular Libraries Small Molecule Repository (MLSMR). NIH Chemical Genomics Center [NCGC] NIH Molecular Libraries Probe Centers Network [MLPCN] MLPCN Grant: MH093173-01 Assay Submitter (PI): Alan Remaley, National Heart, Lung, and Blood Institute and Wei Zhen, NIH Chemical Genomics Center
Two microliters of ASM enzyme (1:150 dilution from stock) are dispensed in 1536-well plate. 23 nL of compound and control are pinned into assay plate using the Kalypsys pintool. The plates are then incubated for 10 minutes at ambient room temperature. Then, 2 uL of the flurogenic substrate, HMU-PC0, (9 uM final) are added to the plate. An incubation for 60 minutes takes place at 37 masculineC. After that, 4 uL of stop solution is added to raise the pH to 10 to end the kinetic reaction. Plate is read on ViewLux, with detection set at Ex = 386 (10) nm and Em = 447 (10) nm.
Take `CC(=O)NNC(=O)c1csc(Cc2c(Cl)sc3ccc(Cl)cc23)n1`: the Potency entry was “inactive”.

In the case of `Cn1nc(C(F)(F)F)c2cc(NC(=O)OCC(C)(C)C)sc21`, the Potency entry is “inactive”.

`O=C(Nc1cccc(S(=O)(=O)NC2=NCCC2)c1)C1CCCCC1`: the Potency entry was “inactive”.

For `COc1cccc(C(=O)CC(=O)C(=O)Nc2ccc([N+](=O)[O-])cc2C)c1`, the Potency entry is “inactive”.

On to `COC(=O)c1ccccc1NC(=O)CSc1nc2c(c(=O)[nH]1)CCC2`, for which the Potency entry was “inactive”.

For `COc1ccccc1NC(=O)CCC(=O)N1CC(C)Oc2ccc(C)cc21` (stereo not given), the Potency result was “inactive”.

In the case of `CC1(C)CC(=O)C=C(NCCN2CCNCC2)C1`, the Potency entry is “inactive”.

With `Cc1c(NC(=O)CN(C)CC(=O)Nc2ccc(F)c(F)c2F)c(=O)n(-c2ccccc2)n1C`, the Potency result was “inactive”.

As to `FC(F)(F)c1ccc2c3n(nc2c1)CCN=C3c1ccc(Cl)cc1`, the Potency entry is “inactive”.

With `CC1(C)CC(=O)C=C(c2cccc3c2Oc2ccccc2S3)C1`, the Potency entry is “inactive”.

On to `Cc1cc(C)nc(SC2CCCCC2NS(=O)(=O)c2ccc(Cl)cc2)n1` (stereo not given), for which the Potency result was “inactive”.

In the case of `CCCCCCNCCn1cnc2c(N)ncnc21`, the Potency entry was “inactive”.

Turning to `Brc1c(CSc2nncc3ccccc23)nc2ccccn12`, the Potency result was “inactive”.

Take `O=C(CCN1C(=O)[C@@H]2Cc3ccccc3CN2C1=O)NCc1ccccc1`: the Potency entry is “inactive”.

For `COc1cc(OC)cc(C(=O)NCCSCc2ccc(Cl)cc2)c1`, the Potency result is “inactive”.

As for `COCCNC(=O)CSc1nc2sccc2c(=O)n1-c1ccccc1`, the Potency entry is “inactive”.

As for `Cc1cc(C)c(S(=O)(=O)c2cc(F)ccc2C)c(=O)[nH]1`, the Potency entry was “inactive”.

For `Cc1ccc(S(=O)(=O)c2c[nH]c3ccc(C)cc3c2=O)cc1`, the Potency entry was “inactive”.

Consider `Cc1ccc2c(c1)nnc1nnc(SCC(=O)O)n12`, for which the Potency result is “inactive”.

As to `O=C(CNc1cccc(S(=O)(=O)N2CCCCC2)c1)Nc1ccccc1F`, the Potency entry was “inactive”.

For `O=C(NCCCN1CCCC1=O)c1cccc(S(=O)(=O)NCc2ccccc2)c1`, the Potency result was “inactive”.

In the case of `CCN(CC)S(=O)(=O)c1ccc(N2CC(C(=O)NCc3cccnc3)CC2=O)cc1` (stereo not given), the Potency entry was “inactive”.

Turning to `COc1ccc(C(=O)NC(=S)N2CCNC(=O)C2CC(=O)OC(C)C)cc1` (stereo not given), the Potency result is “inactive”.

With `Cc1cc(C)n(-c2nnc(C)n2NC(=O)c2cccc(Cl)c2)n1`, the Potency result was “inactive”.

As for `COc1ccc(NC(=S)N2N=CCC2c2ccccc2)cc1` (stereo not given), the Potency entry was “inactive”.

As to `COCCn1c(SCC(=O)Nc2nc(C)cs2)nnc1C(C)C`, the Potency result is “inactive”.

As to `CCC1=NN(C(=O)Cc2ccc([N+](=O)[O-])cc2)C(O)(c2ccc(Br)cc2)C1` (stereo not given), the Potency result was “inactive”.

On to `O=C(NC1CCCC1)C(c1ccccn1)N(C(=O)c1csnn1)C1CCCC1` (stereo not given), for which the Potency result was “inactive”.

Consider `Cc1cccc(NC(=S)NCCc2ccc(F)cc2)c1C`, for which the Potency entry was “inactive”.

In the case of `CCOc1ccc(C(=O)N(Cc2ccc(N(C)C)cc2)C2CCS(=O)(=O)C2)cc1` (stereo not given), the Potency entry is “inactive”.

On to `CC(=O)OCC(=O)C1(O)CCC2C3CC(C)C4=CC(=O)CCC4(C)C3C(O)CC21C` (stereo not given), for which the Potency entry is “inactive”.

For the molecule `CCOc1ccc(NC(=O)CN(C)CC(=O)Nc2cccc(Cl)c2C)cc1OCC`, the Potency result was “inactive”.

With `COCCN1C(=O)C(=O)/C(=C(/O)c2ccc(S(=O)(=O)N3CCCCC3)cc2)C1c1ccc(OC)c(OC)c1` (stereo not given), the Potency entry was “inactive”.

Consider `CC(C(=O)NC1CCCC1)N(c1ccc(Oc2ccccc2)cc1)S(C)(=O)=O` (stereo not given), for which the Potency entry is “inactive”.

On to `O=C(COC(=O)c1ccc(F)c(S(=O)(=O)N2CCOCC2)c1)NCc1ccc2c(c1)OCO2`, for which the Potency entry was “inactive”.

Consider `O=C(NCC1CCCO1)C1CCN(C2CCN(C(=O)C3CCCCC3)CC2)CC1` (stereo not given), for which the Potency result is “inactive”.

`N#C[C@]1(S(=O)(=O)c2ccccc2)C[C@@H]2ON=C(c3cccc(Br)c3)[C@@H]2C1`: the Potency result was “inactive”.

Consider `Cc1cccc(NC(=O)N(Cc2cc3cc(C)cc(C)c3[nH]c2=O)CC2COCCO2)c1` (stereo not given), for which the Potency entry was “inactive”.

With `Cn1cc(C2OC(=O)c3ccccc32)c2ccccc21` (stereo not given), the Potency result was “inactive”.

`COC(=O)c1c(C)oc(C)c1S(=O)(=O)NCc1ccc(Cl)cc1`: the Potency result is “inactive”.

For the molecule `COC(=O)c1ccc(Nc2ncnc3sccc23)cc1`, the Potency entry is “inactive”.

As for `CC(C)(C)C(=O)Nc1c(Br)c(C2CC2)nn1-c1ccccc1`, the Potency entry was “inactive”.

Consider `COc1ccc(Nc2ncc(C(=O)N3CCN(c4ccccc4OC)CC3)c3ccccc23)cc1`, for which the Potency entry is “inactive”.

Regarding `Cc1oc(C)c(C(=O)NCCCC(=O)O)c1C(=O)NCCCC(=O)O`, the Potency result was “inactive”.

Regarding `COc1ccc(Cc2nnc(SCC(=O)N(c3ccccc3)C(C)C)n(N)c2=O)cc1`, the Potency entry is “inactive”.

`CC(=O)Nc1nc2c(s1)C(=O)NCC(C)(C)C2`: the Potency entry was “inactive”.

Consider `COC(=O)c1sccc1-n1cccc1C(=O)C(=O)N1CCCCC1`, for which the Potency entry was “inactive”.

For `N#C/C(C(=O)N1CCOCC1)=C1/SC(Cc2ccc(F)cc2)C(=O)N1c1ccccc1` (stereo not given), the Potency entry is “inactive”.

For `CN(C)CCCNC(=O)c1cc(C(=O)Cc2ccc(Cl)cc2)c[nH]1`, the Potency entry was “inactive”.

In the case of `COC(=O)c1cccc(C(=O)N2CCC(CCC(=O)NCc3ccc(F)cc3)CC2)c1`, the Potency entry is “inactive”.

For `Cc1[nH]c2ccccc2c1SCC(=O)Nc1nccs1`, the Potency entry is “inactive”.

As to `O=[N+]([O-])c1ccc(S(=O)(=O)Nc2cccc(-c3ccc(N4CCCC4)nn3)c2)cc1`, the Potency result was “inactive”.

As to `COc1cc2c(cc1OC)C(Cc1cc(OC)c(OC)cc1[N+](=O)[O-])=NCC2`, the Potency entry was “inactive”.

Take `COc1cccc(CNC(=O)CCN2C(=S)NC(C)(C)CC2C)c1` (stereo not given): the Potency result was “inactive”.

On to `COc1ccc(N2C(=O)CCC(C(=O)N(C)C3CCCCC3)C2c2ccc(OC)c(OC)c2)cc1` (stereo not given), for which the Potency result is “inactive”.

On to `Cc1cccc(OC(C)C(=O)N2CCc3ccccc3C2)c1` (stereo not given), for which the Potency result was “inactive”.

In the case of `Cc1cc(C)cc(NC(=O)N(C)Cc2ccccc2)c1`, the Potency entry was “inactive”.

For the molecule `Cc1cc(NC(=O)CSc2nc(=O)cc(N)n2-c2ccc(F)cc2)no1`, the Potency entry was “inactive”.

With `COC(=O)c1c(C(=O)OC)c2n(c1C)CCS2`, the Potency result is “inactive”.

Take `Cc1cccc(NC(=S)N(CCN(C)C)C(C)c2ccco2)c1` (stereo not given): the Potency entry was “inactive”.

`CS(=O)(=O)N1CCN(CC(=O)NC2CCCC2)CC1`: the Potency entry was “inactive”.

`COc1ccccc1C(=O)C(O)c1ccccc1OC` (stereo not given): the Potency result is “inactive”.

Consider `COc1ccccc1N1CCC(N2CCN(CC(C)(C)C)C(CCO)C2)CC1` (stereo not given), for which the Potency result is “inactive”.

Consider `O=C(CCNC(=O)c1ccc([N+](=O)[O-])cc1)Nc1ccccc1N1CCOCC1`, for which the Potency entry is “inactive”.

Take `CC(=O)OCC1(O)CC23CCC4c5ccoc5CCC4(C)C2CCC1C3` (stereo not given): the Potency entry was “inactive”.
